Our source for the PBM binding z-score values is the supplement of paper PMC6555819.

Holding throughout (experiment): PBM binding z-score (relative to random genomic background probes); higher = stronger binding; sequences stand for … in GC…GCGATTGACAGCGTAGAATGAAGG
Assay [1] has as its system FXR:RXRa (NR concentration 270 nM, RXRa partner concentration 90 nM). Put shortly: (§1)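 For binding z-scores, the reference was random background probes on custom Agilent 4×180K protein-binding microarrays. These arrays were incubated 1 h with ligand-free nuclear receptor dimers in PBS pH 7.4, 2% milk, 0.02% Triton X-100, 1 mM DTT, 0.2 mg/mL BSA and 0.4 mg/ml salmon testes DNA. Fluorescence was scanned after antibody detection of each partner (one per run) and regression-normalized.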

Assay [2] relates to LXRa:RXRa (NR concentration 270 nM, RXRa partner concentration 90 nM). Summed up:
as §1

For assay [3], the system named is LXRa homodimer (NR concentration 270 nM). Summed up:
as §1

For assay [4], the system named is LXRb:RXRa (NR concentration 270 nM, RXRa partner concentration 90 nM). Put shortly:
as §1

The subject of assay [5] is LXRb homodimer (NR concentration 270 nM). Summed up: as §1
For assay [6], the system named is PPARa:RXRa (NR concentration 270 nM, RXRa partner concentration 90 nM). Summed up:
as §1

Assay [7] concerns PPARg:RXRa (NR concentration 180 nM, RXRa partner concentration 90 nM). Put shortly: as §1
The test system of assay [8] is PPARg:RXRa 270nM:90nM, anti-RXR (NR concentration 270 nM, RXRa partner concentration 90 nM). Summed up:
as §1

Assay [9] concerns PPARg:RXRa 30nM:10nM, anti-RXR (NR concentration 30 nM, RXRa partner concentration 10 nM). Put shortly: as §1
Assay [10] deals with PPARg:RXRa 90nM:30nM, anti-RXR (NR concentration 90 nM, RXRa partner concentration 30 nM). Put shortly: as §1

In the case of AGTCAAAGTTCAGGACGAGGTAACCTAAAGCACG, the PBM binding z-score amounted to 4.17 in assay [1]; 3.71 in assay [2]; 1.24 in [3]; 1.96 in assay [4]; 0.245 in assay [5]; 3.49 in [6]. Besides, the PBM binding z-score amounted to 4.24 in assay [7], 4.79 in [8], 2.04 in [9] and 3.75 in assay [10].

In the case of TCTTGTAGAGCAACAGGAGGTTAAGAAAGATCGA, the PBM binding z-score is 0.207 in assay [1]; 0.661 in assay [2]; -0.177 in [3]; 0.486 in [4]; -0.586 in assay [5]; 1.12 in [6]. The PBM binding z-score in assay [7] was -0.0991; in assay [8], 0.587; in assay [9], 1.4; in assay [10], 0.921.

With TCGACTAGGTTAGGGGCATTCAGAATGGCGTCGA, the PBM binding z-score is 0.141 in [1]; 0.372 in assay [2]; -0.304 in [3]; 0.803 in [4]; -0.322 in assay [5]; 1.38 in assay [6]. The PBM binding z-score is 1.35 in [7], 2.49 in assay [8], 1.74 in [9] and 2.17 in assay [10].

Regarding CCGAGTAGGTTATGTGGCATTCAGGCAACGGTGA, the PBM binding z-score was 0.192 in [1]; 0.353 in [2]; 0.0932 in assay [3]; 0.0215 in [4]; -0.284 in assay [5]; 0.798 in assay [6]. Further, the PBM binding z-score is 0.853 in [7], 1.85 in assay [8], -0.095 in assay [9] and 0.651 in assay [10].

As to CGTCAAAGTTCAACCAAGGTAACGTAAAGCACGC, the PBM binding z-score in [1] was 7.34; in [2], 6.27; in [3], 4.15; in [4] it was 4.07; in assay [5] it was 1.7; in assay [6], 5.02. In addition, the PBM binding z-score in assay [7] stood at 5.31; in assay [8], 5.53; in assay [9], 2.39; in [10], 4.77.

On to GCTTGTAGATCAAGGTTAATAAAGACTAAGCTAA, for which the PBM binding z-score in [1] is -0.0696; in assay [2], 2.14; in [3] it was -0.45; in [4], 0.661; in [5], -0.608; in assay [6], 1. The PBM binding z-score in assay [7] came out at 1.29; in [8] it was 2.36; in assay [9] it was 0.581; in assay [10] it was 1.78.

For the sequence CCGACTGGGGCAACGTTACCATAACGCACAGCCA, the PBM binding z-score in assay [1] was -0.667; in assay [2], -0.521; in assay [3], -0.397; in [4], -0.465; in [5], -1.01; in [6] it was 0.0876. Besides, the PBM binding z-score in assay [7] is 1.64; in assay [8], 0.667; in [9], -0.502; in assay [10], -0.136.

For AGAATGAGGTTACCAAATATCAGGGAAACGCTTG, the PBM binding z-score in [1] is 1.57; in assay [2], 2.74; in assay [3] it was -0.144; in assay [4], 1.81; in assay [5], -0.351; in assay [6] it was 3.3. Besides, the PBM binding z-score in assay [7] was 2.58; in [8] it was 2.84; in [9], 1.07; in assay [10], 2.04.

Turning to CGTCCCAGGTCAATGCTAGGTCAGTGAAAGCATT, the PBM binding z-score was 4.29 in [1]; 4.18 in assay [2]; 2.32 in assay [3]; 3.02 in assay [4]; -0.0307 in assay [5]; 3.94 in assay [6]. Also, the PBM binding z-score in assay [7] worked out at 2.35; in assay [8] it was 3.05; in [9], 0.367; in assay [10], 1.97.

As for CGTCAAAGTTCGAGGTAACGTAACAGAAAGCAGC, the PBM binding z-score in assay [1] is 1.32; in assay [2] it was 1.25; in assay [3], 0.0429; in assay [4] it was 0.91; in [5], -0.403; in assay [6], 1.74. The PBM binding z-score is 1.36 in [7], 1.98 in [8], 0.481 in assay [9] and 1.36 in [10].

As to GCGATTGGGGCATCAGCAGGTTACCATAACTTAA, the PBM binding z-score in assay [1] was 0.0293; in assay [2], -0.187; in assay [3] it was -0.243; in [4], 1.24; in assay [5], -0.0268; in assay [6], 0.814. Besides, the PBM binding z-score in assay [7] was 0.255; in assay [8] it was -0.0261; in assay [9], -0.258; in assay [10], -0.582.

For the sequence AGAAAGAGGTTACCAAAGATCAGGGAAACGCTTG, the PBM binding z-score was 2.31 in assay [1]; 6.51 in [2]; -0.18 in [3]; 3.65 in assay [4]; 0.0945 in [5]; 3.37 in assay [6]. In addition, the PBM binding z-score in assay [7] came out at 2.1; in [8], 2.36; in [9] it was 0.802; in assay [10] it was 1.77.
